High-throughput results as filed in PubChem.
Pf Dd2 growth: qHTS Primary assay for Inhibitors of Plasmodium falciparum Dd2 growth in vitro; Potency, µM (series often up to 28.9 µM), for the others: at the top dose activity, negative = inhibition, usual class: inhibitors; P. falciparum Dd2 growth, SYBR Green, 72 h; AID 1347417, 2020; 4.3% of 120,000 active; active means well fitted inhibition curve with a large enough effect;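 further: plate controls were DMSO vehicle for no effect and reference drug for full effect; nearly all actives have a fitted effect of over 65% in size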
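Readout: SYBR Green fluorescence, 485 nm excitation, 535 nm emission, after ~16 h lysis at 37C. Before that, Dd2-infected red cells (2.5% hematocrit) grew 72 h with compound, 29 uM top final concentration.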
The depositor's hits bear a star; i = inactive; [ ] = remark or other dose. The entries come from a sample that favours hits as a whole. Potency means the concentration at half of the fitted maximal effect.

SMILES	Pf Dd2 growth
CCN(CC)[C@H]1[C@@H]2OC[C@@H](O2)[C@@H](NCc2ccc(N(C)C)cc2)[C@@H]1O	i
O=C(c1ccc2c(c1)N(Cc1ccc(F)cc1)C(=O)c1ccccc1S2=O)N1CCOCC1 (stereo unspecified)	-15.4%
Cc1ccc(-c2nc3cnccn3c2NCCC(=O)O)cc1	10.3%
COc1ccc(Cl)cc1NC(=O)c1sc2nc3c(cc2c1N)N1CCC3CC1	10.6%
CC(C)(Oc1ccc(Cl)cc1)C(=O)Nc1ccc(-c2nc3ncccc3o2)cc1	i
O=C(Cn1c2ncccc2c(=O)n1-c1ccccc1)NCc1ccccc1	-10.9%
CCCN(CCC)CCCNC(=O)c1cc2c(=O)[nH]c3ccccc3c2n1C	i
COc1cccc(CC(=O)N2CCCCCCNC(=O)[C@H]3C[C@H](c4nc(C(C)C)no4)C[C@H]32)c1	-15.8%
Cc1nn(CCC#N)c(C)c1[C@@H]1C=C[C@@H](NC(=O)Nc2ccc(Cl)cc2)C1	i
CCOc1ccc(-c2ccnc(N3CCNC(C)C3)n2)cc1C(=O)O (stereo unspecified)	14.7%
CCN1CCN(Cc2c(O)ccc3c(=O)c(Oc4ccccc4C(C)C)c(C(F)(F)F)oc23)CC1	0.0631µM*
O=C(c1c(OCC2CC2)cc(=O)n2c1CCOCC2)N1CCc2ccccc2C1	-0.4%
C[C@H](C(=O)N1Cc2ccccc2CC2(CCN(Cc3ccncc3)C2)C1)c1ccccc1 (stereo partly specified)	10µM*
COc1ccc(CNC[C@H]2O[C@H](Cc3cc(-c4cccc(O)c4)on3)CC[C@@H]2O)cc1	i
Cc1noc(-c2cn(C3CCN(C(=O)c4cccc(Br)c4)CC3)nn2)n1	-23.2%
CC[C@@]1(O)CCN(C(=O)c2cccc(OCc3cccc(F)c3)c2)C[C@H]1O	-1.3%
CC1=C[C@@H](CNC2CCOCC2)[C@H](C(C)C)C[C@H]1Cc1nc2ccccc2[nH]1	-12.7%[44.1 µM]
COc1cccc(CN2CCCC(c3ccc(C(=O)O)cc3)C2)c1OC (stereo unspecified)	-2.0%
CCC(C(=O)N1CCN(c2cc(C(F)(F)F)ncn2)CC1)c1ccccc1 (stereo unspecified)	-10.9%
CCc1cccc(NC(=O)CN2C(=O)CN=C(c3ccccc3F)c3cc(Cl)ccc32)c1	16.2%
CCOC(=O)c1cc(-c2ccc(C)cc2)n(CCCC(=O)Nc2cc(C)ccc2C)c1	11.2µM*
COc1ccc(-n2nc3c(N4CCCC(C(=O)NCc5cccc(F)c5)C4)nnc(C)c3c2C)cc1 (stereo unspecified)	11.2µM*
O=C(NC1C[C@H]2CC[C@@H](C1)N2C(=O)C1CCOCC1)c1ccc(F)cc1 (stereo partly specified)	-13.2%
C[S+](=O)([O-])N1Cc2ccccc2CC2(CCCN(CCc3ccccc3)C2)C1 (stereo unspecified)	-29.1%
Cn1nc(C(=O)NCC(=O)N2CCCCCCNC(=O)CC2c2ccccc2)c2ccccc21 (stereo unspecified)	0.631µM*
SMILES	Pf Dd2 growth
CCS(=O)(=O)N1CCCC(c2nc(-c3ccccc3)no2)CCNC(=O)CC1 (stereo unspecified)	-23.3%
O=C1[C@H]2CN(Cc3ccc(F)cc3Cl)C[C@H]2C(=O)N1CCN1CCc2ccccc2C1	3.98µM*
CC1(C(=O)O)CCN(C(=O)c2ccc3c(c2)OC(F)(F)O3)CC1	34.4%
COc1ccc(NC(=O)C2CCN(c3cc(C(F)(F)F)ncn3)CC2)cc1	i
Cc1cnc(C(=O)N2CCCCCCNC(=O)[C@@H]3C[C@@H](C(=O)N4CCc5ccccc5C4)C[C@@H]32)cn1	-16.3%
Cc1noc(C)c1C(=O)N1CCc2nn(C)c(=O)n2CC1	10.0%
COCC1CN(C(C)=O)CC12CCN(S(=O)(=O)c1ccc(C#N)cc1)CC2 (stereo unspecified)	i
O=C1c2cnc(-c3ccc(F)cc3F)nc2OCCN1Cc1ccc(F)cc1F	-1.6%[44.1 µM]
CN(Cc1cccnc1)c1ccc2ncc(Nc3ccc4c(c3)OCO4)n2n1	7.94µM*
O=C(NC1CCN(Cc2ccccc2)CC1)c1cc2c(s1)CN(C1CCCC1)C2	7.08µM*
COc1ccc(NC(=O)CSc2nc(-c3ccccc3)cc(-c3cc(OC)c(OC)c(OC)c3)c2C#N)c(OC)c1	6.31µM*
COc1cc(CN2CCC3(Cc4ccccc4CNC3=O)C2)cc(OC)c1 (stereo unspecified)	-12.9%
Cc1cccc(Oc2coc3cc(OCC(=O)NC4CCCCC4)ccc3c2=O)c1	10µM*
FC(F)(F)c1cccc(-c2cc(-c3ccncc3)c3cncn3c2)c1	-13.4%[44.1 µM]
COc1ccccc1C1CCCN1C(=O)CCCn1nnnc1CN1CCOCC1 (stereo unspecified)	-11.2%
CCc1ccc(NC(=O)N2CC=C(c3c[nH]c4ccccc34)CC2)cc1	i
COc1ccccc1NC(=O)Cn1c(=O)n(-c2ccc(F)cc2)c(=O)c2c1cc(C)n2C	i
CCOc1ccccc1NC(=O)CN1C(=O)NC(c2ccccc2OCC)C2=C1COC2=O (stereo unspecified)	-2.4%
CC(C)Oc1ccc(CN2CCC(CO)(CN3CCCC3)CC2)cc1Cl	12.6µM*
Cc1cccc(-n2ncc3c(N4CCN(c5ccccc5)CC4)ncnc32)c1	44.0%
Cc1nc2c(c(-c3ccc(Cl)cc3)n1)CCN(C(=O)C(C)(C)C)CC2	i
O=C(NCc1ccccc1)NC1CCN(C(=O)N2CC3CC(C2)[C@H]2CCCC(=O)N2C3)CC1 (stereo partly specified)	4.3%
COc1cccc(C(=O)NCC2CCCN(Cc3ccccn3)C2)c1OC (stereo unspecified)	-21.5%
Cc1cc(CNC(=O)Cn2nc(-c3ccccc3)n(-c3ccccc3)c2=O)on1	1.1%
CCOc1cccc(CN2CCC(C(Cc3ccccc3F)N(C)C(=O)c3cccs3)CC2)c1O (stereo unspecified)	-27.3%
SMILES	Pf Dd2 growth
COc1ccc(Cn2ccn(Cc3cccc(C)c3)c(=O)c2=O)cc1	33.9%
CN(C)C(=O)c1ccc(-c2cccc(-c3ccn(CC4CC4)n3)c2)o1	-23.0%
COc1ccc(-c2cc(-c3c(C)noc3C)c3cncn3c2)cc1	5.01µM*
COCCNc1ncccc1-c1noc([C@@H]2CCCN2C2CCC2)n1	-18.4%[44.1 µM]
O=C(c1ccc(C(F)(F)F)cc1)N1CCC(N2Cc3ccccc3C2=O)CC1	10.8%
CCCn1cc(C2CCN(S(=O)(=O)c3ccccc3Cl)CC2)c2ccccc21	-1.3%
CCN(CC)C(=O)[C@@H]1C[C@@H](NC(=O)c2ccn(CC)c(=O)c2)CN1C(C)=O	13.3%
Cc1nnc(N2CCC(C(=O)NC3CCCCC3)CC2)c2nn(-c3ccc(Cl)cc3)c(C)c12	11.5%
CC1(C(=O)NCCc2ccccc2)CCCCC(=O)N1 (stereo unspecified)	7.7%
CCS(=O)(=O)N1C[C@@H]2C(=O)N(CCC3CCN(C(C)C)CC3)C(=O)[C@@H]2C1	19.1%
COc1ccc(C2Cn3nnc(-c4nc(-c5ccc(Cl)cc5)no4)c3CO2)cc1 (stereo unspecified)	i
COC(=O)[C@@H]1Cc2c([nH]c3ccccc23)[C@H]2C[C@@H](NC(C)C)C[C@@H](c3ccc(C)cc3)N21	i
